Read-out in assay [1]: Pyruvate Dehydrogenase Kinase 4 (PDK4), PDK4 (gene 5166)
As to the kind of experiment: LTEA_HepaRG_PDK4: Life Technologies and Expression Analysis (LTEA) Assay for Pyruvate Dehydrogenase Kinase 4 (PDK4) using HepaRG (AID 2283525). The settings on record: mRNA level, 48 h; actives raise or lower the signal. Put shortly:
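In this multiplexed human HepaRG expression assay, cells are treated 48 h with test chemicals across an eight-point range starting at 100 uM. PDK4 mRNA changes, normalized to ACTB/GAPDH/POLR2A, are fitted in both directions relative to vehicle.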

Read-out in assay [2]: NAD(P)H dehydrogenase [quinone] 1 (NQO1), NQO1 (gene 1728)
Nature of the assay: LTEA_HepaRG_NQO1: Life Technologies and Expression Analysis (LTEA) Assay for NAD(P)H dehydrogenase [quinone] 1 (NQO1) using HepaRG (AID 2283526). The following applies: mRNA level, 48 h; actives raise or lower the signal. Put shortly:
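Differentiated HepaRG cells, plated 48 h and then switched to serum-free induction medium, were exposed in duplicate for 48 h to 8-point half-log concentrations up to 100 uM in 0.5% DMSO. mRNA measured by qRT-PCR, normalized to ACTB, GAPDH, POLR2A; bidirectional fit versus DMSO.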

Read-out in assay [3]: Nuclear factor erythroid 2-related factor 2 (Homo sapiens) (UniProt Q16236)
As to the kind of experiment: LTEA_HepaRG_NFE2L2: Life Technologies and Expression Analysis (LTEA) Assay for Nuclear factor erythroid 2-related factor 2 (NFE2L2) Transcription Factor using HepaRG (AID 2283527).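 On outcome: TaqMan qRT-PCR transcript level normalised to ACTB GAPDH and POLR2A housekeeping genes.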 The following applies: mRNA level, 48 h; actives raise or lower the signal. Put shortly: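 Transcript level of NFE2L2 is the read-out, measured by microfluidic TaqMan qRT-PCR and normalized to three housekeeping genes. Human HepaRG cultures received test chemical for 48 h at up to 100 uM in half-log steps. Gain or loss of signal is fitted relative to 0.5% DMSO.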

Read-out in assay [4]: succinate dehydrogenase complex iron sulfur subunit B (SDHB), SDHB (gene 6390)
Nature of the assay: LTEA_HepaRG_SDHB: Life Technologies and Expression Analysis (LTEA) Assay for succinate dehydrogenase complex iron sulfur subunit B (SDHB) using HepaRG (AID 2283528). The settings on record: mRNA level, 48 h; actives raise or lower the signal. In outline:
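HepaRG, 48 h exposure, 8-pt half-log series from 100 uM in 0.5% DMSO, duplicates. Readout: SDHB mRNA by Fluidigm qRT-PCR vs housekeeping genes; bidirectional fit relative to DMSO.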

Read-out in assay [5]: Signal transducer and activator of transcription 3 (Homo sapiens) (UniProt P40763)
Nature of the assay: LTEA_HepaRG_STAT3: Life Technologies and Expression Analysis (LTEA) Assay for Signal transducer and activator of transcription (STAT3) using HepaRG (AID 2283529). The following applies: mRNA level, 48 h; actives raise or lower the signal. In outline: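 Read-out is STAT3 mRNA level by qRT-PCR, normalized to three housekeeping genes, in human HepaRG liver cells treated for 48 h. Concentrations ran from 100 uM downward in half-log steps; curves were fitted for gain or loss relative to 0.5% DMSO.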

Read-out in assay [6]: solute carrier (SLCO1B1), SLCO1B1 (gene 10599)
Nature of the assay: LTEA_HepaRG_SLCO1B1: Life Technologies and Expression Analysis (LTEA) Assay for solute carrier (SLCO1B1) using HepaRG (AID 2283530). The following applies: mRNA level, 48 h; actives raise or lower the signal. Put shortly:
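Human HepaRG cultures treated for 48 h with an eight-concentration half-log series topping at 100 uM; SLCO1B1 measured by qRT-PCR and fitted bidirectionally relative to DMSO.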

Read-out in assay [7]: sulfotransferase 2A1 (SULT2A1), SULT2A1 (gene 6822)
As to the kind of experiment: LTEA_HepaRG_SULT2A1: Life Technologies and Expression Analysis (LTEA) Assay for sulfotransferase 2A1 (SULT2A1) using HepaRG (AID 2283531). The following applies: mRNA level, 48 h; actives raise or lower the signal. In outline: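 Gene-expression endpoint in a human liver cell line: SULT2A1 mRNA change after 48 h chemical treatment, curves fitted in both directions relative to 0.5% DMSO vehicle. Concentrations spanned eight half-log steps from 100 uM.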

Read-out in assay [8]: Transforming Growth Factor (TGFA), TGFA (gene 7039)
Nature of the assay: LTEA_HepaRG_TGFA: Life Technologies and Expression Analysis (LTEA) Assay for Transforming Growth Factor (TGFA) using HepaRG (AID 2283532). The settings on record: mRNA level, 48 h; actives raise or lower the signal. In outline: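 HepaRG (human liver line), 48 h exposure, 8 conc. half-log down from 100 uM, 0.5% DMSO vehicle, duplicates; serum-free induction medium. TGFA mRNA by TaqMan qRT-PCR, ACTB/GAPDH/POLR2A normalization; gain/loss fit vs DMSO.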

Read-out in assay [9]: Transforming Growth Factor (TGFB1), TGFB1 (gene 7040)
As to the kind of experiment: LTEA_HepaRG_TGFB1: Life Technologies and Expression Analysis (LTEA) Assay for Transforming Growth Factor (TGFB1) Transporter using HepaRG (AID 2283533). The settings on record: mRNA level, 48 h; actives raise or lower the signal. Put shortly:
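Eight-point concentration-response (max 100 uM, half-log) in HepaRG under serum-free induction conditions, 48 h. TGFB1 mRNA by qRT-PCR, housekeeping-normalized.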

Read-out in a further assay: TIMP1, TIMP1 (gene 7076)
As to the kind of experiment: LTEA_HepaRG_TIMP1: Life Technologies and Expression Analysis (LTEA) Assay for TIMP1 using HepaRG (AID 2283534).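 Further: TaqMan qRT-PCR signal normalized to ACTB GAPDH and POLR2A housekeeping genes.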 The settings on record: mRNA level, 48 h; actives raise or lower the signal. In outline:
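TIMP1 induction or repression in HepaRG cells after 48 h chemical exposure (eight concentrations, highest 100 uM), assessed by normalized qRT-PCR with bidirectional fitting to DMSO controls.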

Read-out in assay [10]: Tumor necrosis factor receptor 1 (TNFRSF1A), TNFRSF1A (gene 7132)
As to the kind of experiment: LTEA_HepaRG_TNFRSF1A: Life Technologies and Expression Analysis (LTEA) Assay for Tumor necrosis factor receptor 1 (TNFRSF1A) using HepaRG (AID 2283535). The settings on record: mRNA level, 48 h; actives raise or lower the signal. In outline:
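Assay uses 48 h chemical treatment of differentiated HepaRG monolayers, tested in duplicate at eight concentrations from 100 uM downward in 0.5% DMSO. mRNA is normalized to ACTB, GAPDH and POLR2A, with induction or suppression fitted relative to vehicle.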

Read-out in assay [11]: Thyroid Hormone Responsive (THRSP), THRSP (gene 7069)
As to the kind of experiment: LTEA_HepaRG_THRSP: Life Technologies and Expression Analysis (LTEA) Assay for Thyroid Hormone Responsive (THRSP) using HepaRG (AID 2283536). The following applies: mRNA level, 48 h; actives raise or lower the signal. Put shortly: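 mRNA induction or loss relative to 0.5% DMSO vehicle was fitted bidirectionally across an eight-point curve whose highest exposure was 100 uM. Human HepaRG liver cells received chemicals in duplicate over 48 h before RNA extraction.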

Read-out in assay [12]: UDP glucuronosyltransferase (UGT1A1), UGT1A1 (gene 54658)
Nature of the assay: LTEA_HepaRG_UGT1A1: Life Technologies and Expression Analysis (LTEA) Assay for UDP glucuronosyltransferase (UGT1A1) using HepaRG (AID 2283538). The settings on record: mRNA level, 48 h; actives raise or lower the signal. Put shortly:
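Differentiated human HepaRG cells in serum-free induction medium were exposed in duplicate for 48 h to eight half-log concentrations up to 100 uM in 0.5% DMSO. UGT1A1 mRNA was quantified by TaqMan qRT-PCR, normalized to ACTB, GAPDH and POLR2A, and fitted bidirectionally against DMSO.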

Read-out in assay [13]: UDP glucuronosyltransferase (UGT1A6), UGT1A6 (gene 54578)
Nature of the assay: LTEA_HepaRG_UGT1A6: Life Technologies and Expression Analysis (LTEA) Assay for UDP glucuronosyltransferase (UGT1A6) using HepaRG (AID 2283539). The following applies: mRNA level, 48 h; actives raise or lower the signal. In outline: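 Measures mRNA change in HepaRG hepatic cells exposed 48 h to chemicals (eight-point, maximum 100 uM, 0.5% DMSO vehicle) in serum-free induction medium. Expression normalized to endogenous controls; DMSO served as negative control and baseline.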

Read-out in assay [14]: X-box binding protein 1 (XBP1), XBP1 (gene 7494)
As to the kind of experiment: LTEA_HepaRG_XBP1: Life Technologies and Expression Analysis (LTEA) Assay for X-box binding protein 1 (XBP1) using HepaRG (AID 2283540). The settings on record: mRNA level, 48 h; actives raise or lower the signal. Put shortly:
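Eight concentrations (half-log, highest 100 uM, 0.5% DMSO) tested in duplicate on HepaRG cells over 48 h in serum-free induction medium; qRT-PCR of XBP1 normalised to ACTB, GAPDH, POLR2A.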

Assay [15] is described as follows: LTEA_HepaRG_LDH_cytotoxicity: Cytotoxicity Assessment in the Life Technologies and Expression Analysis (LTEA) Assay (AID 2283563; active means hit-call score of the fitted dose curve at least 0.9, where 1 is the maximum). Put shortly:
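Spent-medium LDH after 48 h chemical exposure of HepaRG cells in serum-free induction medium; eight concentrations, half-log dilutions from 100 uM, duplicate wells, fitted upward relative to 0.5% DMSO.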

Assay [16] in a line: ATG_XTT_Cytotoxicity: Cytotoxicity Assessment in the Attagene TRANS-FACTORIAL HepG2 Assay (AID 2283584; active means hit-call score of the fitted dose curve at least 0.9, where 1 is the maximum). Put shortly: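 24 h chemical exposure of reporter-transfected HepG2; XTT signal loss vs DMSO indicates cytotoxicity.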
Assay [17] has as its target Cellular tumor antigen p53 (Homo sapiens) (UniProt P04637). As to the kind of experiment: TOX21_p53_BLA_p2_ratio: Tox21 HCT-116 p53 Agonism Beta-lactamase Assay, Ratio, Phase 2 (AID 2283592; active means hit-call score of the fitted dose curve at least 0.9, where 1 is the maximum). In outline: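 Human colon HCT116 cells with an inducible p53 beta-lactamase reporter are exposed to test chemicals for 16 h at 37C. Reporter induction is read as the 460/530 nm emission ratio after CCF4-AM loading, normalized to DMSO.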

Read-out in assay [18]: Cellular tumor antigen p53 (Homo sapiens) (UniProt P04637)
Nature of the assay: LTEA_HepaRG_TP53: Life Technologies and Expression Analysis (LTEA) Assay for Tumor Protein P53 (TP53) using HepaRG (AID 2283537). The following applies: mRNA level, 48 h; actives raise or lower the signal. Put shortly: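 HepaRG, 48 h exposure, top 100 uM, half-log 8-point, 0.5% DMSO vehicle, duplicates. Read: TP53 mRNA by TaqMan qRT-PCR, normalised to ACTB/GAPDH/POLR2A; bidirectional fit vs DMSO.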

Assay [19] in a line: TOX21_p53_BLA_p2_viability: Viability Assessment in the Tox21 HCT-116 p53 Agonism Beta-lactamase Assay, Phase 2 (AID 2283591; active means hit-call score of the fitted dose curve at least 0.9, where 1 is the maximum;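 further: compound exposure lasted 16 h at 37 °C; actives lower the ATP signal meaning cytotoxicity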). Put shortly:
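Cytotoxicity readout: CellTiter-Glo ATP luminescence, 30 min at room temperature, after the beta-lactamase read. Cells were HCT116 exposed 16 h at 37C to compounds pin-transferred at 217-fold dilution from DMSO stocks.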

Records with an inconclusive call do not appear. The source holds several records for some structures; these can differ, active in one and inactive in another. Calls of active or inactive are those of the source. How the source made its calls, unless noted: active means hit-call score of the fitted dose curve at least 0.9, where 1 is the maximum; inactive means score below 0.9.

For 4 molecules, outcome and AC50 results are on record in PubChem BioAssay (EPA / NIEHS).

Sequence of Nuclear factor erythroid 2-related factor 2 (Homo sapiens) (Q16236 whole entry, looked up): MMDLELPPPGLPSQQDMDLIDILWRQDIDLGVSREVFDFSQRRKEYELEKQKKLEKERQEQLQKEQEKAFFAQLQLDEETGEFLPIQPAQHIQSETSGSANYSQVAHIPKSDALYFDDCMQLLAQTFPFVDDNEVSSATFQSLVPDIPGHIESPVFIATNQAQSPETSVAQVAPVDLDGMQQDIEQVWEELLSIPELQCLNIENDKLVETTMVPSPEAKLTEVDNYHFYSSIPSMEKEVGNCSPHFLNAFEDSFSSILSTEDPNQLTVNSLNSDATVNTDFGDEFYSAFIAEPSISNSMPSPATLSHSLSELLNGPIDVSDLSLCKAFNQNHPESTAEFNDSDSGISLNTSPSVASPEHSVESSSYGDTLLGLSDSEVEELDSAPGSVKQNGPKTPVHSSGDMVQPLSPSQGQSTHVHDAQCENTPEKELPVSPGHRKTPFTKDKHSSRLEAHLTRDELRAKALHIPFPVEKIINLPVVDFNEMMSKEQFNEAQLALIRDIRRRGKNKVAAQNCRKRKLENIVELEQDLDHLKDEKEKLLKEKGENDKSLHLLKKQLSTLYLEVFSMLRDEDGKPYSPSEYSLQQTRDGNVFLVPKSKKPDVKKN
Sequence of Cellular tumor antigen p53 (Homo sapiens) (P04637 whole entry, looked up): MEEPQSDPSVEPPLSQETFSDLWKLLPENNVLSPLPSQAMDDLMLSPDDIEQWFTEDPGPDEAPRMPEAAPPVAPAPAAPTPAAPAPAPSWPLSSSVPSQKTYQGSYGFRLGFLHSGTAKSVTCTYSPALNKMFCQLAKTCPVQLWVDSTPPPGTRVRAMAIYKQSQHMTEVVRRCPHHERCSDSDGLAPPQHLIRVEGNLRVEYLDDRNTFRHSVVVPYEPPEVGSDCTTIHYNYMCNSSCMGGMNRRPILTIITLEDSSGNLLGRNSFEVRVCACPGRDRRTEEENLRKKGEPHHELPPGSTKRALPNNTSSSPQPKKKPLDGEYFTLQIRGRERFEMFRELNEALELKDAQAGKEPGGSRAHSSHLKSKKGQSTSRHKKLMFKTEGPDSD
Sequence of Signal transducer and activator of transcription 3 (Homo sapiens) (P40763 whole entry, looked up): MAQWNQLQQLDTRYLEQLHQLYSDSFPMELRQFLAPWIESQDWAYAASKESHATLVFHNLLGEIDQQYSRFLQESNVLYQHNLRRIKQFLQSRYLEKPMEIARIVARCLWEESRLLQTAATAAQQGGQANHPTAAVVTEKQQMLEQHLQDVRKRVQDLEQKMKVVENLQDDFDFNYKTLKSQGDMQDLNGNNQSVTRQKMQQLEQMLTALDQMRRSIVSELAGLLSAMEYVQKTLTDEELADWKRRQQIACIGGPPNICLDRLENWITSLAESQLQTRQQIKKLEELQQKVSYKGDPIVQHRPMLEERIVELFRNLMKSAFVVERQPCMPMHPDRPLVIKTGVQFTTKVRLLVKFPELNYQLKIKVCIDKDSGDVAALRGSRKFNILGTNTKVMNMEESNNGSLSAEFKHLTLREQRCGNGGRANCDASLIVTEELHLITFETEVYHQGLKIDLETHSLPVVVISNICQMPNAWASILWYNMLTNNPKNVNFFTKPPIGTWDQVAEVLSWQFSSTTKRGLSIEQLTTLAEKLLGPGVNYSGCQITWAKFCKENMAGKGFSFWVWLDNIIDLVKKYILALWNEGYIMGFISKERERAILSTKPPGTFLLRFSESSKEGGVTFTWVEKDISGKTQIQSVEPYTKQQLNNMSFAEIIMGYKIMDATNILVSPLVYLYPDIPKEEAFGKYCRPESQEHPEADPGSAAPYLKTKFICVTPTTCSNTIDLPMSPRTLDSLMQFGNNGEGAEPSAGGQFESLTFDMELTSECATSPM

Regarding `Cc1cccc(C)c1N`, the molecule was called inactive in [1], in assay [2], in [3], in [4], in assay [5] and in assay [6]. Moreover, the outcome is “inactive” in assay [7]; “inactive” in assay [8]; “inactive” in assay [9]; “inactive” with TIMP1, TIMP1 (gene 7076); “inactive” in assay [10]; “inactive” in [11]. For the same molecule, the result in assay [12], in assay [13], in assay [14], in [15], in assay [16] and in assay [17] was inactive.

Consider `O=S(=O)(O)C(F)(F)C(F)(F)C(F)(F)C(F)(F)C(F)(F)C(F)(F)F`, for which the result in assay [2], in assay [5], in [6], in assay [7], in [8] and in [9] was inactive. Further, the outcome with TIMP1, TIMP1 (gene 7076) was “inactive”; in assay [10], “inactive”; in [11], “inactive”; in assay [18], “inactive”; in assay [13] it was “inactive”; in [14], “inactive”. Moreover, the molecule was classed as inactive in [15], in assay [16] and in assay [17]. For the same molecule, the AC50 in [3] was 979 nM (active); in [4], 8.54 µM (active); in [12], 38.6 µM (active).

In the case of `CCNc1nc(NC(C)C)nc(SC)n1`, the result in [1], in assay [2], in assay [3], in [4], in assay [5] and in assay [6] was inactive. Moreover, the outcome in assay [7] was “inactive”; in assay [8] it was “inactive”; in assay [9] it was “inactive”; with TIMP1, TIMP1 (gene 7076), “inactive”; in assay [10], “inactive”; in assay [11] it was “inactive”. Further, the molecule was classed as inactive in [13], in assay [14] and in [15].

Turning to `CC(C)(O)C(=O)Nc1ccc([N+](=O)[O-])c(C(F)(F)F)c1`, the call in [1], in [3], in assay [4], in assay [5], in assay [7] and in [9] was inactive. Further, the outcome with TIMP1, TIMP1 (gene 7076) is “inactive”; in assay [10], “inactive”; in assay [11] it was “inactive”; in [12], “inactive”; in [13], “inactive”; in assay [15] it was “inactive”. The molecule was classed as inactive in assay [16], in assay [19] and in assay [17]. Also, the AC50 is 26.8 nM (active) in assay [2]; 19.1 nM (active) in [6]; 26.4 nM (active) in assay [8]; 21.2 nM (active) in assay [14]; 69.3 µM (active) in [17].

The AC50 is the concentration at which the activity in the assay is half-maximal.
